Assay [1] is described as follows: NCI Yeast Anticancer Drug Screen. Data for the rad50 strain (AID 155).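 Further: 0% = growth of vehicle-only cultures of the same strain.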 The note with it: S. cerevisiae rad50 strain growth inhibition; at 50.0 µM; hits give high values. In a few lines: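 Yeast carrying a defined DNA repair defect were exposed to test compounds, and growth was compared with vehicle-treated controls to give percent inhibition.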
Assay [2] can be described thus: NCI Yeast Anticancer Drug Screen. Data for the mec2-1 strain (AID 157). The note with it: S. cerevisiae mec2-1 strain, at 50.0 µM, hits give high values. In outline:
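Vehicle-treated cultures served as reference for growth inhibition of compound-exposed mec2-1 yeast.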

A short description of assay [3]: NCI Yeast Anticancer Drug Screen. Data for the sgs1 mgt1 strain (AID 161).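 Further: 0% = growth of cultures given vehicle only.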 The note with it: S. cerevisiae sgs1 mgt1 strain, at 50.0 µM, hits give high values. In outline:
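Read-out: growth inhibition vs vehicle controls. Cells: mutant yeast strain deficient in DNA damage repair.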

Assay [4] in a line: NCI Yeast Anticancer Drug Screen. Data for the cln2 rad14 strain (AID 165).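 Further: 0% = growth equal to vehicle treated cultures.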 The note with it: S. cerevisiae cln2 rad14 strain, at 50.0 µM, hits give high values. In outline: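 Each compound was tested on cln2 rad14 yeast. Inhibition of growth was calculated against vehicle-exposed controls.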
Assay [5] is described as follows: NCI Yeast Anticancer Drug Screen. Data for the bub3 strain (AID 167). The note with it: S. cerevisiae bub3 mutant strain, at 50.0 µM, hits give high values. In outline:
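Compounds were applied to a genetically altered yeast strain carrying a cell-cycle control defect. Growth inhibition was scored against vehicle-treated controls.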

Assay [6] is described as follows: NCI Yeast Anticancer Drug Screen. Data for the mlh1 rad18 strain (AID 175). The note with it: S. cerevisiae mlh1 rad18 strain growth inhibition; at 50.0 µM; hits give high values. In a few lines: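 Vehicle-treated cultures served as the reference for growth inhibition in a yeast strain carrying DNA damage repair alterations exposed to each compound.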

About 79,000 compounds went through this panel and 15% of them were active in at least one assay; those are over-represented in the sample as a whole. A number with no mark means an inactive call. Active and inactive are the calls of the source. No stated cut-off is given here; in the data, active means growth inhibition above about 70%; inactive means the rest.

In the case of `O=C1c2ccccc2-c2nc(-c3cccnc3)cc3c2c1nc1ccccc13`, the growth inhibition in assay [1] was 32.7%; in assay [2], 24.4%; in assay [3] it was 34.4%; in assay [4], 23%; in assay [5], 24.7%; in assay [6] it was 39%.
With `CC1=CC(=O)/C(=C/n2c(=S)[nH]c3ccc([N+](=O)[O-])cc32)C(=O)O1`, the growth inhibition was 2.1% in assay [1]; -44.7% in assay [2]; -9.5% in assay [3]; 6.85% in assay [4]; 6.6% in assay [5]; -46.3% in assay [6].
For the compound `Nc1cn(Cc2ccccc2)c2nc(/C=C3/C=CC=CC3=O)c(O)n12`, the growth inhibition in assay [1] was 2.25%; in assay [2], 1.75%; in assay [3], -6.9%; in assay [4] it was -5.45%; in assay [5], 0.9%; in assay [6] it was 8.85%.
For `CCc1nc2cc(F)ccc2[nH]c1=O`, the growth inhibition is 17.3% in assay [1]; 24.2% in assay [2]; 28.9% in assay [3]; 21.4% in assay [4]; 40.9% in assay [5]; -7.55% in assay [6].
`CCOc1ccc(Cc2ccc3c(c2)OCO3)cc1C`: the growth inhibition was -17.2% in assay [1]; -13.3% in assay [2]; -7.55% in assay [3]; -13.2% in assay [4]; -2.1% in assay [5]; 2.2% in assay [6].
`CC(O)CCNC(c1ccccc1)C(O)c1ccccc1` (stereo not given): the growth inhibition in assay [1] was 3%; in assay [2] it was -6.95%; in assay [3] it was -2.85%; in assay [4], -7.4%; in assay [5], 14.6%; in assay [6] it was -0.85%.
`O=C(O)CCSSCCCS(=O)O`: the growth inhibition is -26.6% in assay [1]; -3% in assay [2]; 36% in assay [3]; 18.9% in assay [4]; 0.45% in assay [5]; -2.2% in assay [6].
In the case of `Cc1c(C)c(C)c(CN2CCC(C)CC2)c(C)c1C`, the growth inhibition in assay [1] was -2.55%; in assay [2] it was 9.85%; in assay [3], -14.9%; in assay [4] it was -17.6%; in assay [5], 3.45%; in assay [6], -9.1%.
As to `O=[N+]([O-])c1ccc(OP2(Oc3ccc([N+](=O)[O-])cc3)=NP(Oc3ccc([N+](=O)[O-])cc3)(Oc3ccc([N+](=O)[O-])cc3)=NP(Oc3ccc([N+](=O)[O-])cc3)(Oc3ccc([N+](=O)[O-])cc3)=NP(Oc3ccc([N+](=O)[O-])cc3)(Oc3ccc([N+](=O)[O-])cc3)=N2)cc1`, the growth inhibition in assay [1] is -4.5%; in assay [2], -7.9%; in assay [3], -6.35%; in assay [4], -3.7%; in assay [5], -1.65%; in assay [6], -17.2%.
With `Cc1[nH]n(-c2ccccc2)c(=O)c1/C=N\C(N)=S`, the growth inhibition in assay [1] is -37%; in assay [2], -37.9%; in assay [3], -34.1%; in assay [4], -50.9%; in assay [5] it was -48%; in assay [6], -25.1%.
`O=C(CSc1nnc(Cc2ccccc2)o1)Nc1ccccc1`: the growth inhibition was -28.1% in assay [1]; 0.05% in assay [2]; -38.6% in assay [3]; -13.3% in assay [4]; -35.5% in assay [5]; -27.1% in assay [6].
Consider `CCCCCCCCCCCCCCCCCC/C(CC)=N/Nc1ccc([N+](=O)[O-])cc1[N+](=O)[O-]`, for which the growth inhibition is -21.1% in assay [1]; 3.7% in assay [2]; -12.2% in assay [3]; -25.1% in assay [4]; 11.2% in assay [5]; 5.55% in assay [6].
As for `CCCCC1SC(N)=NC1=O` (stereo not given), the growth inhibition in assay [1] was 14.9%; in assay [2], -2.35%; in assay [3] it was 12.5%; in assay [4] it was 53.2%; in assay [5], 3.9%; in assay [6], -17.7%.
Regarding `CCOC(=O)Nc1ccc([N+](=O)[O-])c2c1C(=O)c1ccccc1-2`, the growth inhibition in assay [1] was -9.55%; in assay [2] it was 2.9%; in assay [3], -8.6%; in assay [4], -10.7%; in assay [5], -21.6%; in assay [6], -19.5%.
As to `O=c1cc(-c2cccs2)ss1`, the growth inhibition in assay [1] is 18.4%; in assay [2], 5.25%; in assay [3] it was -0.65%; in assay [4], -34.6%; in assay [5], 13.8%; in assay [6] it was 25%.
`Cc1ccc(Cl)cc1NC(=O)Oc1ccc(Cl)cc1C`: the growth inhibition in assay [1] was 23.2%; in assay [2], 9.1%; in assay [3], -7.8%; in assay [4], 8.8%; in assay [5] it was 15.7%; in assay [6], 3.25%.
Regarding `COC1=CC(=O)C=C(C)C1=O`, the growth inhibition was 19.4% in assay [1]; -11.9% in assay [2]; -8.1% in assay [3]; 29.7% in assay [4]; 4% in assay [5]; 2% in assay [6].
As to `O=C(/C=C/NC(=O)OCc1ccccc1)OCc1ccccc1`, the growth inhibition in assay [1] is 9.35%; in assay [2], -5.5%; in assay [3] it was -0.9%; in assay [4], 17.1%; in assay [5], 3.55%; in assay [6], 0.95%.
For the compound `CC(C)(C)OC(=O)c1ccc(NCc2cc(O)ccc2O)cc1`, the growth inhibition in assay [1] was 87.4% (active); in assay [2], 89% (active); in assay [3] it was 90.8% (active); in assay [4], 90.3% (active); in assay [5], 88.5% (active); in assay [6] it was 87.1% (active).
Regarding `CN(Cc1ccccc1)C(=O)c1ccc(C(=O)N(C)Cc2ccccc2)cc1`, the growth inhibition in assay [1] was 1.75%; in assay [2], -1.65%; in assay [3], 19.4%; in assay [4], -3.95%; in assay [5], 35.1%; in assay [6], 40.2%.

Source of the values: PubChem BioAssay (NCI).
